Results published in PubChem BioAssay AID376 (PDSP, 2006).
In all, about 2,000 compounds went through this assay and about 250 (12%) were called active. This excerpt belongs to a sample that is enriched for actives. Values without a mark were called inactive. Cut-off read from the data, not from the text of the source: active = hERG blockade below about -20% or above about 20%; inactive = in between.

Each molecule was assayed against Voltage-gated inwardly rectifying potassium channel KCNH2 (Homo sapiens) (UniProt Q12809) (assay: KCNH2 potassium channel function modulators, cell-based (AID 376;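 note: 0% = buffer alone and 100% = reference blocker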)). Details: hERG-expressing cells, channel activity single-concentration screen; concentration not given here.
Chain of Voltage-gated inwardly rectifying potassium channel KCNH2 (Homo sapiens) (Q12809 whole entry, looked up): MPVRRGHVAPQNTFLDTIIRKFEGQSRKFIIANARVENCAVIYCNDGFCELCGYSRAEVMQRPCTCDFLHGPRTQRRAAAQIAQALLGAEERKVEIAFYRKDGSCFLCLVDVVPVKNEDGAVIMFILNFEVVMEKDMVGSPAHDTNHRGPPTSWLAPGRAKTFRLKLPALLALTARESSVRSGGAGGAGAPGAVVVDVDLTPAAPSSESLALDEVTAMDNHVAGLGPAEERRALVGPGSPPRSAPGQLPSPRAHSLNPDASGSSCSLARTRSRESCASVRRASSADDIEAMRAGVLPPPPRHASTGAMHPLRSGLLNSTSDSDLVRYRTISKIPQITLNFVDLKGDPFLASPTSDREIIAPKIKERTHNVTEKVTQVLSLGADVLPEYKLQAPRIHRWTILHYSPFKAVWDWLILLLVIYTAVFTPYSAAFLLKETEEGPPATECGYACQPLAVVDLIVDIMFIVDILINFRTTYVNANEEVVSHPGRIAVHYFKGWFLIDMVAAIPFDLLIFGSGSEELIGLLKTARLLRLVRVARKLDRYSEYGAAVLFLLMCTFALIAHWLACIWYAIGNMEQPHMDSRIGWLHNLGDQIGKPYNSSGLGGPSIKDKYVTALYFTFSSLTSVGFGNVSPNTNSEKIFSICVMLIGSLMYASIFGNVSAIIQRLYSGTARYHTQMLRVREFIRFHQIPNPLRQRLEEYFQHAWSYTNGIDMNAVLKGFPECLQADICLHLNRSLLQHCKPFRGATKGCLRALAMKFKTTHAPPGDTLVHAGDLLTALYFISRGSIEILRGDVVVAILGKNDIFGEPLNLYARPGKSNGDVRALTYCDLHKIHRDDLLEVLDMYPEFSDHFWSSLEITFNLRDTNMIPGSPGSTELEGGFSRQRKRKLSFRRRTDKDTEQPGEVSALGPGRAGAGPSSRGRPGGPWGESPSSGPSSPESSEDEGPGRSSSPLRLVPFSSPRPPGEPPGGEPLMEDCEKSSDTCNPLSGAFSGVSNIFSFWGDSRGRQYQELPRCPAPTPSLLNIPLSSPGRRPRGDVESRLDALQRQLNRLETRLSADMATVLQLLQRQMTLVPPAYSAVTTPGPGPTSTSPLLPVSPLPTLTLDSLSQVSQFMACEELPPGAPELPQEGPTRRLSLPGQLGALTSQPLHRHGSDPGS

| SMILES | hERG blockade |
| --- | --- |
| NC(N)=NC(N)=Nc1ccc(S(=O)(=O)O)cc1 | -3.84% |
| Oc1c(Cl)cc(CN(Cc2cc(Cl)c(O)c(Cl)c2)C2CCCCC2)cc1Cl | 1.49% |
| c1ccc(CSc2nnc3c4ccccc4c4ccccc4c3n2)cc1 | -3.1% |
| CCOc1ccc2nc3cc(N=Nc4ccc(N)nc4N)ccc3c(N)c2c1 | 19.7% |
| NC(=S)NN=Cc1c[nH]c2ccccc12 | 9.72% |
| COc1ccc(N(CC(=O)O)N=O)cc1 | 1.49% |
| CC1=CC(C)(C)Nc2ccc(CSc3ccccc3)cc21 | 0.516% |
| NCCNS(=O)(=O)c1ccc(N)cc1 | 2.62% |
| NC(N)=NN=Cc1ccc(O)c(C(=O)O)c1 | 7.85% |
| NC(=O)C(=Cc1ccncc1)c1cccc2ccccc12 | -12.9% |
| O=C(O)CC(=Cc1ccco1)C(=O)O | -9.17% |
| CCN(CC(=O)O)CC(=O)O | 4.67% |
| O=[N+]([O-])c1ccc2c(N=Nc3ccc4ccccc4c3O)c(O)cc(S(=O)(=O)O)c2c1 | 23.1% (active) |
| Cc1cc(Nc2ccc(N=Nc3ccc(O)c4ncccc34)cc2)nc(C)n1 | 7.41% |
| CSc1nnnc2ccccc12 | 8.81% |
| CN(C)CCCN=C(N)N | -7.66% |
| O=S(=O)(O)c1ccc(N=Nc2ccccc2)cc1 | -15.7% |
| N=C(N)SC1c2ccccc2-c2cc([N+](=O)[O-])ccc21 (configuration not stated) | 50.8% (active) |
| NC(C(=O)O)C(O)c1cnc[nH]1 (configuration not stated) | 2.25% |
| CNC1NC(=O)c2ccccc2N1Cc1ccc(F)cc1 (configuration not stated) | 9.53% |
| S=C1NCN2CCN(CC2)CNC(=S)C(=S)NCN2CCN(CC2)CNC1=S | 17.9% |
| O=S(=O)(O)c1cc(N=[N+]([O-])c2cc(S(=O)(=O)O)c3ccccc3c2)cc2ccccc12 | 20.3% (active) |
| CN=C(N)N=C(N)Nc1cc2ccccc2c2ccccc12 | -54.4% (active) |
| CN(C)CCCN=c1c2ccccc2n(C)c2[nH]c(=O)n(C)c(=O)c12 | 54.8% (active) |
| COC(=O)c1cc(-c2ccc3ccccc3c2)[nH]c(=O)c1C#N | 2.57% |
| CN1CCCC1c1cccnc1.O=C(O)c1ccccc1O.O=C([OH2+])c1ccccc1O.O=C([OH2+])c1ccccc1O.O=C([OH2+])c1ccccc1O.[Cu+2] (configuration not stated) | 26% (active) |

| SMILES | hERG blockade |
| --- | --- |
| Cc1ccc(S(=O)(=O)Oc2cc(N)c3c(n2)CCC3)cc1 | -21.4% (active) |
| O=C(Nc1cccc(Cl)c1)Nn1cnnc1 | 10.3% |
| [Cu+2].[NH-]C(CC(=O)O)C(=O)O.[NH-]C(CC(=O)O)C(=O)O (configuration not stated) | 16.8% |
| O=C(O)c1nc(-c2ccccc2)[nH]c1C(=O)O | 4.21% |
| c1c[nH]c(CN2CCOCC2)n1 | 2.23% |
| O=c1[nH]c(=S)[nH]c2c1CN(CCCN1CCOCC1)CN2 | 3% |
| C[N+]1(C(CO)Cc2c[nH]c3ccccc23)Cc2ccccc2C1 (configuration not stated) | 1.67% |
| CN(CCc1ccccn1)c1ccc2c(c1)Cc1ccccc1-2 | 20.3% (active) |
| CN1CCN(Cc2nc3cccc4c3c([n+]2[O-])-c2ccccc2-4)CC1 | 39.2% (active) |
| CCOc1ccccc1C=C(C#N)C(N)=O | -12.6% |
| Cc1ccc(S(=O)(=O)N2CCC(C(=O)O)(c3ccccc3)CC2)cc1 | -1.68% |
| Cc1cc2c(=O)[nH]c(N)nc2nc1C | -6.54% |
| Cn1c(N)c(N=Nc2ccc(S(N)(=O)=O)cc2)c(=O)n(C)c1=O | 31.1% (active) |
| CCCC(Sc1nc(N)nc2nc[nH]c12)C(=O)O (configuration not stated) | 2.81% |
| O=C(O)CCC(C(=O)O)N1C(=O)C2C3CCC(C3)C2C1=O (configuration not stated) | 7.54% |
| CC(C)Oc1cc(O)c2c(c1)OCC=C2CCC(=O)O | 16% |
| CC(C)CC(N)C(=O)O (configuration not stated) | 6.02% |
| Nc1nc(N)c2[nH]c(CNc3ccc(C(=O)O)cc3)nc2n1 | 16.1% |
| CSC(CC(=O)O)C(=O)O (configuration not stated) | -18% |
| CC1CCCC(CC(=O)O)(CC(=O)O)C1 (configuration not stated) | -3.65% |
| O=S(=O)(O)C(CO)c1ccccc1 (configuration not stated) (tested in a mixture with another compound) | 13.2% |
| N#CCCSC(=S)C1CCCC1=N (configuration not stated) | 14.7% |
| Oc1ccc(Cl)cc1Cc1cc(Cl)cc(Cc2cc(Cl)ccc2O)c1O | 20.3% (active) |
| CC12CCC(O)CC1=CCC1C2CCC2(C)C1CCC2N(CCO)CCO (configuration not stated) | -0.272% |
| CC(=NNc1ccc2ccccc2n1)c1ccccc1O | 8.91% |
| Cc1onc(-c2c(F)cccc2Cl)c1C(=O)NC1C(=O)N2C1SC(C)(C)C2C(=O)O (configuration not stated) | 8.23% |

| SMILES | hERG blockade |
| --- | --- |
| Oc1cc(O)c2c(c1)OC(c1ccc(O)c(O)c1)C(O)C2c1c(O)cc(O)c2c1OC(c1ccc(O)c(O)c1)C(O)C2 (configuration not stated) | 10.6% |
| COc1ccc(NCc2c(O)ccc3ccccc23)cc1 | -7.42% |
| Nc1nc2c(ncn2C2CCC(CO)O2)c(=O)n1C(=O)c1ccccc1 (configuration not stated) | -28.6% (active) |
| COc1ccc2ccccc2c1C=CC(=O)c1ccccc1 | -1.69% |
| COc1ccc(Br)c2c1CC(C(=O)O)CC2 (configuration not stated) | -1.02% |
| COc1nc(N)nc2c1ncn2C1CC(O)C(CO)O1 (configuration not stated) | 12% |
| C(=Nc1ccc2c(c1)Cc1ccccc1-2)c1ccccn1 | -16.5% |
| CC(=O)Nc1ccc(S(=O)(=O)N=S(C)C)cc1 | 14.2% |
| Clc1cccc(Cl)c1C(Nc1nncs1)Nc1nncs1 | -3.96% |
| c1ccc(SCCc2ccncc2)cc1 | 5.61% |
| Cc1cc(Cl)nc(NC(=O)CSc2ccc(Cl)cc2)n1 | -7.4% |
| COc1ccc(Cc2ccccc2C(=O)O)c2ccccc12 | -3.19% |
| O=C(O)CCn1cnc2c(=S)nc[nH]c21 | -35.8% (active) |
| c1ccc2c(c1)c1ccccc1n2Cn1c2ccccc2c2ccccc21 | -38.4% (active) |
| NC(CSc1nc2ccccn2c1[N+](=O)[O-])C(=O)O (configuration not stated) | -1.31% |
| CC1=C(CCC(C)CO)OC2CC3C4CCC5CC(O)CCC5(C)C4CC(=O)C3(C)C12 (configuration not stated) | -6.35% |
| CCC(CS(=O)(=O)O)[N+](=O)[O-] (configuration not stated) | 1.33% |
| Cc1cc(C)nc(SCCc2cccc[n+]2C)n1 | 71.5% (active) |
| O=C(O)C1CCCN1Cc1c[nH]c2ccccc12 (configuration not stated) | -17.1% |
| Cc1ccc(CSC(N)=Nc2ccccc2)cc1C | 14.3% |
| CC(=NO)c1ccc2cc(Br)c3ccccc3c2c1 | 61.6% (active) |
| CN(C)Cc1cc(C(C)(C)C)ccc1-c1ccc(C(C)(C)C)cc1CN(C)C | 17.8% |
| CC(O)(CNS(=O)(=O)c1ccccc1)c1ccccc1 (configuration not stated) | -5.67% |
| CC(C)(CC1(C)NC(=O)NC1=O)OCc1ccccc1 (configuration not stated) | -10.8% |
| Nc1nc(SCC(=O)O)[nH]c(=O)c1N | 5.23% |
| CC1(C)SC2C(NC(=O)C3(N)CCCCC3)C(=O)N2C1C(=O)O (configuration not stated) | -8.47% |

| SMILES | hERG blockade |
| --- | --- |
| O=C(Nc1cccc2ccccc12)c1ccccc1 | -30.7% (active) |
| O=C(Nc1c[nH]c(=O)[nH]c1=O)Oc1ccccc1 | -11% |
| COc1ccc(C[N+](C)(C)N)cc1OC | -25.5% (active) |
| O=C(O)C1C2C=CC(O2)C1C(=O)Nc1ncccn1 (configuration not stated) | -6.76% |
| O=S(=O)(O)c1cc(O)c2c(N=Cc3ccccc3O)cc(S(=O)(=O)O)cc2c1 | -9.52% |
| Clc1nc(NCCc2ccccc2)c2ncn(-c3ccccc3)c2n1 | 34.7% (active) |
| Nc1ccc(-c2ccc(Nc3cc(S(=O)(=O)O)c(N)c4c3C(=O)c3ccccc3C4=O)cc2)c(S(=O)(=O)O)c1 | 14.3% |
| N=C(N)c1ccc(N=Nc2c(O)ccc3c2[nH]c2ccccc23)cc1 | -25.6% (active) |
| Nc1cc2c(nc3c4ccccc4c(N)cc3[n+]2-c2cccc3ccccc23)c2ccccc12 (tested in a mixture with another compound) | 51.9% (active) |
| CCCCCC(O)C1C(=O)OC(C)C(O)C=CC=CC=CC=CC=C(C)C(O)CC(O)CC(O)CC(O)CC(O)CC(O)CC1O (configuration not stated) | -9.84% |
| OC(CNc1ccccn1)c1ccccc1 (configuration not stated) | 5.58% |
| c1ccc(COC2NCCN2Cc2ccccc2)cc1 (configuration not stated) | 7.69% |
| CCC1CCC2C3CC=C4CC(OC(C)=O)C(N)CC4(C)C3CCC12C (configuration not stated) | 63.9% (active) |
| c1ccc2nc(CCC3CCCCN3)ccc2c1 (configuration not stated) | -2.95% |
| ON(CCc1ccccn1)Cc1ccccc1 | -7.89% |
| O=C(NN=Cc1ccc2c(c1)CCC2)c1ccccc1O | 7.38% |
| OC(c1cc(C23CC4CCC2CC(C4)C3)nc2c(Cl)cc(Cl)cc12)C1CCCCN1 (configuration not stated) | -0.23% |
| c1ccc2c(c1)-c1nc3ccccc3cc1C2N1CCOCC1 (configuration not stated) | -9.86% |
| O=C(c1nc2ccc([N+](=O)[O-])cc2[nH]c1=O)C(O)c1ccc2c(c1)OCO2 (configuration not stated) | -14.1% |
| CC(=N[O-])C(C)=N[O-].CC(=N[O-])C(C)=N[O-].CC(=N[O-])C(C)=N[O-].CC(=N[O-])C(C)=N[O-].[CH3-].[CH3-].[Co].[Co] | 11.4% |
| NC(N)=NCC(N)C(=O)O (configuration not stated) | -1.09% |
| O=C(O)CSc1cc(-c2ccccc2)nc2ccccc12 | -16.2% |
| CC1CCC2C(C)C3C(CC4C5CC=C6CC(O)CCC6(C)C5CC(O)C43C)N2C1 (configuration not stated) | -3.2% |
| O=c1[nH]c2[nH]c(=S)[nH]c(=S)c2[nH]1 | 33.1% (active) |
